Reference: PubChem BioAssay (Tox21)
Records with an inconclusive call do not appear. Activity calls are given as the source filed them. Unless noted, calls follow the shape of the dose curve; as a rule, active = well fitted curve in the direction sought with a large enough effect in the repeat runs; inconclusive = weak or mixed curves; inactive = no such curve, though single readings can be large; an effect the other way counts as inactive or inconclusive.

Experiments:
[1] = A CellTox Green Cytotoxicity Assay to monitor cytotoxicity in HepG2 cells - 16 hour (AID 1224876); also: nearly all actives have a fitted effect of over 45% in size
Outline: (§1)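 Continuous culture of HepG2 cells with a membrane-impermeant DNA dye; rising fluorescence marks dead cells. Compound exposure lasted up to 40 h at 37 C, with reads every 8 h from 0 h.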

[2] = qHTS RealTime-Glo MT Cell Viability Assay in HepG2 cells - 32 hour (AID 1224877); also: nearly all actives have a fitted effect of over 55% in size
Outline: (§2)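 Tox21 10K library screened in qHTS format on HepG2 cells carrying RealTime-Glo reagents. Compounds were added after a 5 h preincubation, and the luminescent signal from continuous culture was measured repeatedly during 40 h treatment.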

[3] = A CellTox Green Cytotoxicity Assay to monitor cytotoxicity in HepG2 cells - 24 hour (AID 1224878); also: nearly all actives have a fitted effect of over 45% in size
Outline: as §1

[4] = A CellTox Green Cytotoxicity Assay to monitor cytotoxicity in HepG2 cells - 40 hour (AID 1224879); also: nearly all actives have a fitted effect of over 40% in size
Outline: as §1

[5] = qHTS RealTime-Glo MT Cell Viability Assay in HEK293 cells - 0 hour (AID 1224880); also: top concentration of the series differs between compounds; nearly all actives have a fitted effect of over 45% in size
Outline: (§3)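 qHTS format; HEK293 cells with NanoLuc/prosubstrate reagent, 37 C/5% CO2 for 5 h pre-dosing; compounds 23 nL in DMSO; luminescence at each time point reflects viable cells.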

[6] = A CellTox Green Cytotoxicity Assay to monitor cytotoxicity in HepG2 cells - 32 hour (AID 1224883); also: nearly all actives have a fitted effect of over 50% in size
Outline: as §1

[7] = A CellTox Green Cytotoxicity Assay to monitor cytotoxicity in HEK293 cells - 8 hour (AID 1224884); also: nearly all actives have a fitted effect of over 35% in size
Outline: (§4)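 Each value comes from one timepoint of a single continuous run in which HEK293 cells with CellTox Green were exposed to compound for up to 40 h at 37 C, dye fluorescence rising with cell death.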

[8] = qHTS RealTime-Glo MT Cell Viability Assay in HepG2 cells - 16 hour (AID 1224885); also: nearly all actives have a fitted effect of over 50% in size
Outline: as §2

[9] = qHTS RealTime-Glo MT Cell Viability Assay in HEK293 cells - 24 hour (AID 1224886); also: top concentration of the series differs between compounds; nearly all actives have a fitted effect of over 50% in size
Outline: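 Luminescence generated by NanoLuc from substrate produced by living HEK293 cells served as the viability signal. Each value reflects the reading at its stated time point during continuous 40 h compound exposure at 37 C.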

[10] = qHTS RealTime-Glo MT Cell Viability Assay in HEK293 cells - 8 hour (AID 1224887); also: top concentration of the series differs between compounds; nearly all actives have a fitted effect of over 50% in size
Outline: as §3

[11] = A CellTox Green Cytotoxicity Assay to monitor cytotoxicity in HEK293 cells - 16 hour (AID 1224888); also: nearly all actives have a fitted effect of over 35% in size
Outline: as §4

[12] = qHTS RealTime-Glo MT Cell Viability Assay in HepG2 cells - 0 hour (AID 1224889); also: nearly all actives have a fitted effect of over 50% in size
Outline: as §2

[13] = A CellTox Green Cytotoxicity Assay to monitor cytotoxicity in HepG2 cells - 8 hour (AID 1224890); also: nearly all actives have a fitted effect of over 45% in size
Outline: as §1

[14] = qHTS assay to identify small molecule antagonists of the estrogen receptor alpha (ER-alpha) signaling pathway using the BG1 cell line in the presence of 0.1 nM 17-beta-estradiol - cell viability counter screen (AID 1259241); also: nearly all actives have a fitted effect of over 40% in size
Outline: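 The cell line endogenously expresses full-length ER-alpha and carries four EREs driving luciferase. Cells are cultured 5 days hormone-free, treated 22 hr with compounds and 0.1 nM estradiol, then viability is read by fluorescence.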

[15] = qHTS assay to identify small molecule antagonists of the androgen receptor (AR) signaling pathway using the MDA cell line in the presence of 0.5 nM R1881 - cell viability counter screen (AID 1259242); also: nearly all actives have a fitted effect of over 45% in size
Outline: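 Fluorescence from CellTiter-Fluor, which reports protease activity of live cells, was read 30 min after reagent addition to MDA-kb2 cells that had been incubated 16 hr with compound and 0.5 nM R1881.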

[16] = molecular target: Estrogen receptor (Homo sapiens) (UniProt P03372); assay: qHTS assay to identify small molecule antagonists of the estrogen receptor alpha (ER-alpha) signaling pathway using the BG1 cell line in the presence of 0.1 nM 17-beta-estradiol (AID 1259244); also: nearly all actives have a fitted effect of over 50% in size
Estrogen receptor (Homo sapiens), sequence (P03372 whole entry, looked up): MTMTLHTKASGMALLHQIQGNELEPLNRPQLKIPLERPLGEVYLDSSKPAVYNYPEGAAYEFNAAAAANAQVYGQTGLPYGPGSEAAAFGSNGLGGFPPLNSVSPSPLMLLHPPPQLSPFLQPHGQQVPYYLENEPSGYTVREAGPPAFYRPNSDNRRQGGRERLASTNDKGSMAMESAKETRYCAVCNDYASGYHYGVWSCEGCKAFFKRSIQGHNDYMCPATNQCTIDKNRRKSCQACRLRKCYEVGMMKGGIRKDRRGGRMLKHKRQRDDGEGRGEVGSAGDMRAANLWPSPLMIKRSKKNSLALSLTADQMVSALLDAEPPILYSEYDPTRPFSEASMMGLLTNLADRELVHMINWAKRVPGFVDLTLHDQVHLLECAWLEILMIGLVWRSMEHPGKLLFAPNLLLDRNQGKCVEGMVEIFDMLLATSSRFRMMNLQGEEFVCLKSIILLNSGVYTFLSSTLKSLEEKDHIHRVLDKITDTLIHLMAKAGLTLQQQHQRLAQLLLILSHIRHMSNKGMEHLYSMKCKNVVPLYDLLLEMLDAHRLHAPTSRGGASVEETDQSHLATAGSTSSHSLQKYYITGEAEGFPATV
Outline: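 Quantitative high-throughput screen in VM7Luc4E2 cells: compound plus 0.1 nM E2 (final), 22 h, 37C, 5% CO2; ONE-Glo added, 30 min room temperature, luminescence measured.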

[17] = A CellTox Green Cytotoxicity Assay to monitor cytotoxicity in HEK293 cells - 32 hour (AID 1224881); also: nearly all actives have a fitted effect of over 40% in size
Outline: as §4

[18] = A CellTox Green Cytotoxicity Assay to monitor cytotoxicity in HepG2 cells - 0 hour (AID 1224882); also: nearly all actives have a fitted effect of over 35% in size
Outline: as §1

[19] = molecular target: Androgen receptor (Homo sapiens) (UniProt P10275); assay: qHTS assay to identify small molecule antagonists of the androgen receptor (AR) signaling pathway using the MDA cell line in the presence of 0.5 nM R1881 (AID 1259243); also: nearly all actives have a fitted effect of over 50% in size
Androgen receptor (Homo sapiens), sequence (P10275 whole entry, looked up): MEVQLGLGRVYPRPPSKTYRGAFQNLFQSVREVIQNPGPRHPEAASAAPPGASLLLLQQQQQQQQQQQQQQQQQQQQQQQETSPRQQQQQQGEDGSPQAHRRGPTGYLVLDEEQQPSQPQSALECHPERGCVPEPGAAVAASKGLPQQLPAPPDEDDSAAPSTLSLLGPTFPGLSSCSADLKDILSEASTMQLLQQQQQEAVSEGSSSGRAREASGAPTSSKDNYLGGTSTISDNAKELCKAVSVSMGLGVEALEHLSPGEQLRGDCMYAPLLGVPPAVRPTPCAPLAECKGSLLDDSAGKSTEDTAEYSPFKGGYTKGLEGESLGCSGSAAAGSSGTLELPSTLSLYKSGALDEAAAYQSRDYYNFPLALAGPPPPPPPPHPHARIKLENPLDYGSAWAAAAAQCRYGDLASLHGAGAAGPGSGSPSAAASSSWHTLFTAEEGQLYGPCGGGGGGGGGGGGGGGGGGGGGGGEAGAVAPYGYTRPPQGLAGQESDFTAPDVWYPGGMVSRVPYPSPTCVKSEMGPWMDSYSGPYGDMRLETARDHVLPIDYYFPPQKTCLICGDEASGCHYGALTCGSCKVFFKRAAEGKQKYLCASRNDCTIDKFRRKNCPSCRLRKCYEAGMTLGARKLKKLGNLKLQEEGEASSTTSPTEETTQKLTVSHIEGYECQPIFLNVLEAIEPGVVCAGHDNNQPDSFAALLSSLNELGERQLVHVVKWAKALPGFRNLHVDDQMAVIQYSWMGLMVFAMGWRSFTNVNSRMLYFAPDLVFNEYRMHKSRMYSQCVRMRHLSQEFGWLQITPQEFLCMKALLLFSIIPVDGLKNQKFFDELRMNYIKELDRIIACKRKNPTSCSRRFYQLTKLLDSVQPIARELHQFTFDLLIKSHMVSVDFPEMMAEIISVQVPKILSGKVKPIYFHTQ
Outline: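 Inhibition of R1881 (0.5 nM final) induced reporter signal was measured in human MDA-kb2 cells; note the MMTV promoter also responds to GR. Exposure lasted 16 hr at 37C.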

[20] = qHTS assay to identify small molecule phospholipidosis (PLD) inducers (AID 1259344; active = well fitted curve in the direction sought with a large enough effect; an effect the other way counts as inactive or inconclusive)
Outline: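 Quantitative HTS in HepG2: compound plus LipidTOX Red dye for 24 h, paraformaldehyde fixation with Hoechst 33342, widefield high-content imaging; amiodarone as positive and DMSO as negative control.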

Measured: Potency

O=C1CCC(=O)N1Cl
not listed: [17] | [18] | [19] | [20]
inactive: all other assays above

Cc1ccc(C)c([N+](=O)[O-])c1
not listed: [4] | [16] | [19] | [20]
inactive: all other assays above

CCCC(=O)OCCC(C)CCC=C(C)C (configuration not stated)
not listed: [5] | [10] | [12] | [16] | [19] | [20]
inactive: all other assays above

CCCCCCCCCCOC(C)=O
not listed: [5] | [18] | [19] | [20]
inactive: all other assays above

CC(O)COC(C)(C)C (configuration not stated)
not listed: [4] | [16] | [19] | [20]
inactive: all other assays above

CCC(=O)c1c(O)cc(O)cc1O
not listed: [9] | [11] | [17]
inactive: all other assays above

CC(=O)CC(=O)OC(C)(C)C
not listed: [7] | [17] | [20]
inactive: all other assays above

C/C=C(\C)C(=O)OCCc1ccccc1
not listed: [6] | [7] | [10] | [16] | [17] | [19] | [20]
inactive: all other assays above

CCCCOCC(C)O (configuration not stated)
not listed: [4] | [10] | [19] | [20]
inactive: all other assays above

Cn1c(=O)c2[nH]c(Br)nc2n(C)c1=O
not listed: [7] | [10] | [16] | [17] | [19]
inactive: all other assays above

CN(C)CCCO[C@@H]1[C@H]2OC(C)(C)O[C@H]2O[C@@H]1C(O)CO (some centres not stated)
not listed: [9] | [17] | [19]
inactive: all other assays above

C=CCCCCCCCC
not listed: [5] | [7] | [16] | [17] | [19] | [20]
inactive: all other assays above

O=C(O)c1cc2ccccc2nc1C(=O)O
not listed: [4] | [10] | [12] | [19] | [20]
inactive: all other assays above

Cc1ccc(C(=O)O)cc1[N+](=O)[O-]
not listed: [17] | [18] | [20]
inactive: all other assays above

O=Cc1ccccc1Cl
not listed: [7] | [11] | [16] | [17] | [19] | [20]
inactive: all other assays above

CC(C)CCOC(=O)c1ccccc1
not listed: [6] | [16] | [17] | [19] | [20]
inactive: all other assays above

C=CCSSCCC
not listed: [9] | [10] | [12] | [17] | [19] | [20]
inactive: all other assays above
